Screening data deposited in PubChem by National Center for Advancing Translational Sciences (NCATS).
Shown are actives, neighbours in structure and some others; about 0.36% of the full set was active somewhere.
PTHR1 agonist: activates the human parathyroid hormone receptor PTHR1; HEK293 GP2 PTHR1 cells, GloSensor cAMP luminescence, 1 h; Potency, µM (highest dose often 115 µM), without a hit: top-dose activation, hits mostly activators; hit rate 0.075% among 410,000; AID 743266; also: potency is read from the fitted curve at half-maximal effect; nearly all actives have a fitted effect of over 55% in size
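HEK-293-derived GP2 cells expressing PTHR1 and a GloSensor cAMP reporter, 3,000/well, plated overnight, given luciferin plus IBMX (each 0.5 mM as added) for 1 h at 37 °C, then compound for 1 h at 37 °C. Luminescence was read after 15 min at room temperature.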
CCT chaperon mod: changes cytosolic chaperonin activity | hit rate 0.3% among 360,000 | AID 651819 | purified chaperonin ATPase assay, HTRF ADP detection, 30 min | activity change, % (test concentration not listed), hits read low; in the data active = activity change below about -30%; also: % is scaled to controls: 0 for no effect and ±100 for the full control effect
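First, chaperonin was dispensed at 40 nM or 20 nM final depending on batch activity. Next, compounds were pinned at 76 uM and ATP added at 10 uM. After 30 min at 37 °C, ADP detection reagents ran 30 min at ambient temperature.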
RGS4 inh: inhibitors of human regulator of G protein signaling 4. AID 504845. Potency, µM (titrated, usually from 114 µM), without a hit: at the top dose activity change, negative = inhibition, actives largely listed as inhibitors. Transcreener GDP fluorescence polarization, RGS4-accelerated GTP hydrolysis. hit rate 0.039% among 390,000; also: potency is read from the fitted curve at half-maximal effect; % is scaled to controls: 0 for no effect and ±100 for the full control effect; nearly all actives have a fitted effect of over 75% in size
Target sequence (P49798 whole entry, looked up): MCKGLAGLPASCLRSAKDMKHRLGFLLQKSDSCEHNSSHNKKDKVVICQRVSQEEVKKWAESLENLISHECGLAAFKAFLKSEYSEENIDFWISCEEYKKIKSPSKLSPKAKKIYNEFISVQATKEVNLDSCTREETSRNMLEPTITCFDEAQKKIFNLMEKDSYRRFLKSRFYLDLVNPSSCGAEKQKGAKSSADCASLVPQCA
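MLSMR compounds (23 nl, pin-transferred) preincubated 10 min at room temperature with a 500nM (2x) first reagent, then RGS4 at 900nM (2x) plus Transcreener GDP mix added; fluorescence polarization (620/688 nm) read before and after 90 min at 30 °C.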
Mm-Cpn inhibitor: M. maripaludis TRiC chaperonin inhibition; purified Mm-Cpn ATPase, ADP Transcreener TR-FRET; Potency, µM (titrated, usually from 76.9 µM), for the others: top-dose activity, negative = inhibition, most hits filed as inhibitors; hit rate 0.031% among 330,000; AID 504842; also: potency is read from the fitted curve at half-maximal effect; % is scaled to controls: 0 for no effect and ±100 for the full control effect; nearly all actives have a fitted effect of over 80% in size
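TR-FRET (320 nm excitation; 590 and 665 nm emission) reports ADP made from 10 uM ATP by 25 nM enzyme; compounds were preincubated 10 min, reaction run 30 min, both at 37°C.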
ERG-DNA inh: inhibitors of human ERG Ets domain-DNA interaction; P11308; fluorescence polarization, His-ERG Ets domain / labelled DNA; Potency, µM (highest dose often 76.9 µM), for the others: at the highest dose FP activity, negative = inhibition, most hits filed as inhibitors; hit rate 0.028% among 370,000; AID 624246; active = well fitted inhibition curve with a large enough effect in the polarisation, with a control signal flat; inconclusive = small, poorly fitted or top-dose-only effect, or effect the other way, or a change in a side signal; inactive = no such curve, though single readings can be large or run the other way; the % refers to the polarisation;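 also: polarization taken with two DNA probes labelled with fluorescein and Texas red; potency is read from the fitted curve at half-maximal effect; % of control where 0% means no effect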
Target sequence (P11308 whole entry, looked up, the tested form may be a part): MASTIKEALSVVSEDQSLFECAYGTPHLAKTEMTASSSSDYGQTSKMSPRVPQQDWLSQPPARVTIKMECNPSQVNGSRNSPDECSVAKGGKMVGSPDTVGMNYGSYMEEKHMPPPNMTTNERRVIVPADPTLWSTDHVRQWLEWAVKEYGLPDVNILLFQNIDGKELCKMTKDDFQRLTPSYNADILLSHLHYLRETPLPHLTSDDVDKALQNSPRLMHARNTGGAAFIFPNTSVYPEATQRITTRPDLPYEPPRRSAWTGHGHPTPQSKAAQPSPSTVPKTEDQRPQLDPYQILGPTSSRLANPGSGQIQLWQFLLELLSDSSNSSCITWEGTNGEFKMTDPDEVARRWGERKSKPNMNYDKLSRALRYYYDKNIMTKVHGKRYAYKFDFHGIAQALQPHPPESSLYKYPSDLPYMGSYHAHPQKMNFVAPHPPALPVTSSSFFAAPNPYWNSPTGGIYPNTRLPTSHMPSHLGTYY
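His-tagged ERG Ets domain (1 uM in the protein solution; 300mM KCl, 50mM Tris-HCl, 1mM EDTA, 1mM DTT, pH 7.5) received compound, then a probe mix of 5 nM fluorescein-DNA and 100nM Texas-615-DNA. Fluorescence polarization was read for both dyes.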
Starred values were filed as active, the others as inactive; i = inactive; ? = inconclusive; · = no result given; ! = not confirmed by another sample; [ ] = dose if it differs, or a comment. Unless noted, calls follow the shape of the dose curve; as a rule, active = well fitted curve in the direction sought with a large enough effect; inconclusive = small, poorly fitted or top-dose-only effect, or another doubt; inactive = no such curve, though single readings can be large; an effect the other way counts as inactive or inconclusive.

SMILES	PTHR1 agonist	CCT chaperon mod	RGS4 inh	Mm-Cpn inhibitor	ERG-DNA inh
NC(C(=O)O)c1nn[nH]n1 (configuration not stated)	·	·	-12%	·	·
CC1CCCN(CCCNC(=O)c2nn(C)c3c2CS(=O)(=O)c2ccccc2-3)C1 (configuration not stated)	0%	-76*	?	-2%	5%
COc1ccc(CNC(=O)c2cc3c(=O)[nH]c4ccccc4c3n2C)c(OC)c1	i	·	3%	·	-1%
CCOC(=O)c1nn2c(C(F)(F)F)cc(-c3ccc(OC)cc3)nc2c1Br	-29%	-33*	-18%	-1%	3%
C/C(N)=C(/C#N)C(=O)CSc1nnc(Nc2cccc(C)c2C)s1	-26%	-3	9%	1%	7%
O=C(Nc1ccc2c(c1)OCCO2)c1oc2ccccc2c1NC(=O)C1CC1	-68%	-45*	-8%	4%	3%
O=C1CSC(=S)N1/N=C/C=C/c1ccccc1	i	-1	-39%	-2%	14%
CCc1cccc(NC(=O)COc2cc(=O)n(CC)c3ccccc23)c1	-2%	·	-13%	·	-1%
CN(CC(=O)Nc1ccc(F)cc1)C(=O)COC(=O)c1ccc(-c2ccccc2)cc1	-13%	-31*	-4%	-1%	-11%
CCN(C(=O)COC(=O)c1cccnc1)c1cccc2ccccc12	-16%	-50*	-8%	-1%	0%
CNC(=S)N1N=C(c2ccc(C)cc2)CC1c1ccc(OC)cc1 (configuration not stated)	-2%[57.5 µM]	-1	-17%	-19%	10%
CCC(C)(C)NC(=O)Cn1c(=O)ccc2cc(S(=O)(=O)N3CCC(C)CC3)ccc21	-18%	·	-14%	·	-2%
CC(C)C(C)(C#N)NC(=O)CSc1nc(C2CCCCC2)n(-c2ccccc2)n1 (configuration not stated)	i	-33*	-38%	2%	·
CCc1ccc(CN(C(=O)c2cc(=O)c3ccc(C)cc3o2)C2CCS(=O)(=O)C2)cc1 (configuration not stated)	i	·	-35%	·	1%
O=C(Nc1ccccc1)c1cccc2c(=O)c3c([nH]c12)CCCC3	i	·	7%	·	-2%
O=C(CCC(=O)N1CCOc2ccc(Cl)cc21)NCc1ccccc1	i	-1	-24%	0%	-10%
O=C(NCc1ccccn1)C1CCCN(S(=O)(=O)c2cc(Cl)ccc2Cl)C1 (configuration not stated)	i	1	11%	·	9%
CCCCNC(=O)CCCCCNS(=O)(=O)c1ccc(OC)cc1	i	-41*	28%	2%	3%
Cc1c(C(=O)NN2CCCCC2)nn(-c2ccc(Cl)cc2Cl)c1-c1ccc(I)cc1	·	·	30µM*!	0%	·
O=C(Nc1nc2ccccc2[nH]1)c1ccc(F)c(S(=O)(=O)N2CCOCC2)c1	-9%	-44*	-11%	2%	-3%
Cc1cccc(CC(=O)N2CCC(n3nccc3NC(=O)C3CC3)CC2)c1	-19%	-56*	5%	-2%	-1%
COc1ccc(-c2noc(CN(C(=O)C(C)Oc3ccc(C)cc3)C(C)C)n2)cc1 (configuration not stated)	-33%	·	15%	·	5%
Cc1cc2cc(CNC(=O)c3ccc(S(=O)(=O)N4CCOCC4)cc3)ccc2n1C	-21%	0	-22%	?	28µM*
COC(=O)c1c(-c2ccccc2OC)sc2ccccc12	i	2	15%	35µM*	-9%
CC(C)(C)c1ccccc1OCCCCN1CCCC1	0%[57.5 µM]	-5	-6%	1%	-5%
SMILES	PTHR1 agonist	CCT chaperon mod	RGS4 inh	Mm-Cpn inhibitor	ERG-DNA inh
O=C1NC(=O)/C(=C/c2ccc(-c3ccc(F)cc3O)o2)S1	·	·	21µM*	·	·
CSc1nc(=O)n2cc(C)ccc2n1	-16%	0	-11%	0%	28µM*
Cc1ccc(Cl)c(NC(=O)COC(=O)c2nn(C)c(=O)c3ccccc23)c1Cl	i	-43*	41%	1%	-5%
COc1cc2ccccc2cc1C(=O)N/N=C/c1cccnc1	-1%	-35*	-40%	-10%	19%
COc1ccc(-c2sc3ccc(N4CCOCC4)cc3c2-c2ccc(O)cc2)cc1	-21%	1	-7%	0%	5%
COc1ccccc1C1CCN(Cc2ccc(C)cc2)CC1	i	1	-24%	0%	32µM*
NC(=O)C1(C(N)=O)OC1c1ccc(Cl)c(Cl)c1 (configuration not stated)	i	-57*	-2%	-1%	4%
Cc1cccc(CN2CCC(CNC(=O)CCNC(=O)Cn3ccc4ccccc4c3=O)CC2)c1	i	0	-12%[56.9 µM]	1%	-8%
Cc1oc(-c2cccc(Cl)c2)nc1Cn1c(SCc2ccc(F)cc2)nc2cccnc21	-42%	·	-15%	·	-7%
COc1cc(Cl)c(C)cc1NC(=O)CCc1c(C)nc2c3cccnc3nn2c1C	-16%	·	-6%	·	1%
COc1cc2nc(SCc3cccc(Cl)c3)n3nc(CCn4nc(C)cc4C)nc3c2cc1OC	-15%	·	5%	·	3%
CC(=O)OCC(NC(=O)C(COCc1ccccc1)NC(=O)OC(C)(C)C)C1OC(n2ccc(=O)[nH]c2=O)C(OC(C)=O)C1OC(C)=O (configuration not stated)	·	·	-1%	·	·
CCN(c1ccccc1)S(=O)(=O)c1ccc(NC(=O)c2cc(=O)c3cc(C)ccc3o2)cc1	i	·	-16%	·	-2%
O=C(Nc1ccc(Nc2ccccc2)cc1)c1cc([N+](=O)[O-])ccc1Cl	-6%	-4	15%	-1%	-2%
CCCC(=O)Nc1ccccc1NC(C)=O	i	-31*	-10%	2%	-7%
O=S(=O)(NCc1cccnc1)c1ccc(Cl)c(Cl)c1Cl	-29%	-48*	7%	0%	-2%
O=c1c(Cl)c(NCc2ccc(F)cc2)cnn1C12CC3CC(CC(C3)C1)C2	-32%	-31*	-26%	-1%	5%
Cc1ccn2c(Nc3ccc4c(c3)OCCO4)c(-c3ccc(N(C)C)cc3)nc2c1	i	·	1%	·	-3%
Cn1cc(S(=O)(=O)c2ccccc2)c(=O)c2cc(F)c(N3CCN(c4ccccc4)CC3)cc21	6%	·	36%	·	8%
Cc1cc2nnc(SCc3ccc(F)cc3)n2c2ccccc12	-5%	·	-2%	·	4%
CCC(CC)C(=O)N1CCc2cc(OC)c(OC)cc2C1COc1ccccc1OC (configuration not stated)	i	·	1%	·	-2%
COC(=O)c1c(-c2ccc(OC)cc2)sc2ccccc12	·	·	·	35µM*	·
Nc1ccc2nc(-c3ccc(-c4nc5ccc(N)cc5[nH]4)cc3)[nH]c2c1	i	-6	?	-17%	7%
